Compounds with a hit are over-represented: about 2.1% of the library has one in this group of screens.
bovine MsrA act: activates bovine MsrA enzyme. AID 602163. activation, % at 10.6 µM. purified bovine MsrA, absorbance read-out. 0.3% of 360,000 active; in the data active means activation above about 7.5%
ABCB6 inh 2: inhibitors of human ABC transporter ABCB6; Q9NP58; K562-ABCB6 porphyrin accumulation, flow cytometry, 1 h; stronger effect = lower value; fluorescence ratio to DMSO, % at 10 µM; 0.19% of 360,000 active; AID 602162;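 active means fluorescence ratio to DMSO below 75%, the collection mean minus 3 SD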;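 further: signal is porphyrin accumulated inside mitochondria; lower ratio means ABCB6 inhibition with less porphyrin fluorescence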
Target sequence (Q9NP58 whole entry, looked up): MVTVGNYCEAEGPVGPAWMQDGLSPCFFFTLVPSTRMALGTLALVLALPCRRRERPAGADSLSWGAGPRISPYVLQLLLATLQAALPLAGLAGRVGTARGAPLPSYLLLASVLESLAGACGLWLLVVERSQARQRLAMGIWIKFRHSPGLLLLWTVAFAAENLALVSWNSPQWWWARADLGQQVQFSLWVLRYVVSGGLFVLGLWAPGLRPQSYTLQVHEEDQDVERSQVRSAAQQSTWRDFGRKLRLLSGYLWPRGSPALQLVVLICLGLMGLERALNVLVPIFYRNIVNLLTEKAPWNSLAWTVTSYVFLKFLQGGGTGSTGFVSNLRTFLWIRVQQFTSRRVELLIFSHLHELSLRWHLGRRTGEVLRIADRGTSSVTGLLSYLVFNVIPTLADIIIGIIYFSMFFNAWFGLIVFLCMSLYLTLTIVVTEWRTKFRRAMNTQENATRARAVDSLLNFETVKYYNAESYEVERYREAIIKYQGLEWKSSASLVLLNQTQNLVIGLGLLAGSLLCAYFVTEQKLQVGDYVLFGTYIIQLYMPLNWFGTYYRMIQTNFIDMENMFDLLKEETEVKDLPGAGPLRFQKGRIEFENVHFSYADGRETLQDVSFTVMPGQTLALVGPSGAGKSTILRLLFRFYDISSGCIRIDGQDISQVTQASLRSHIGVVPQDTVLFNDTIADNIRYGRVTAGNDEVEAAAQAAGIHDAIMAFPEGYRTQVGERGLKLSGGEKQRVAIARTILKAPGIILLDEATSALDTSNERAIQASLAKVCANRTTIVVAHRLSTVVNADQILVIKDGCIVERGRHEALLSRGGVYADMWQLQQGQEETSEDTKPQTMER
SMARCA2 act: activators of SMARCA2 function; MG213 cells, MMTV-luciferase reporter, dexamethasone, overnight; activation, % at 9.1 µM; 1% of 370,000 active; in the data active means activation above about 7.8%
MsrA inh: bovine MsrA inhibition; purified bovine MsrA, absorbance read-out; inhibition, % at 15.5 µM; 0.75% of 360,000 active; in the data active means inhibition above about 4.5%
SMARCA2 conf: SMARCA2 activation, confirmation screen; activation, % at 9.1 µM; MG213 cells, MMTV-luciferase with dexamethasone, luminescence, overnight; MG213 cells expressing E1A, Rb sequestered; DMSO wells 0%, reference activator 100%; shares compounds with SMARCA2 act; 30% of 3,500 active; AID 652260;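 active means activation above its plate's cutoff, the mean activation of tested wells plus 3 SD, cut at about 7.9% in these data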
VP16 Luc act: activates GAL4-VP16 luciferase, flagging SMARCA2 activator hits; AID 686939; 41% of 3,500 active; HEK293 GAL4-VP16 pG5luc reporter, luciferase luminescence; scaled: DMSO wells 0%, SAHA wells 100%; activation, % at 9.1 µM; shares compounds with SMARCA2 act;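 active means activation above the solvent-only control well mean plus 3 SD, averaged across control plates, cut at about 5.2% in these data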
Each line names hits and unclear results; the compound was inactive in the other large screens (follow-up assays come after a bar, where shown).

Cc1ccc2nc(Cl)c(C3CC(c4cccs4)=NN3S(C)(=O)=O)cc2c1 (stereo not drawn)	SMARCA2 act 11.1 | SMARCA2 conf inactive | VP16 Luc act inactive
CCOC(=O)C1CCCCN1C(=O)c1oc2c(Cl)cc(C)cc2c1C (stereo not drawn)	none
C=CCN1C(C(=O)OC)CN(Cc2cn(Cc3ccc(Cl)cc3)nn2)CCS1(=O)=O (stereo not drawn)	SMARCA2 act 8.5 (no result: bovine MsrA act, ABCB6 inh 2, MsrA inh) | SMARCA2 conf inactive | VP16 Luc act inactive
N=c1c2c(-c3ccccc3)c(-c3ccccc3)n(Cc3ccccc3)c2ncn1CCCn1ccnc1	SMARCA2 act 15 | SMARCA2 conf inactive | VP16 Luc act inactive
CCOCCCNC(=O)c1cccc(OC2CCN(S(C)(=O)=O)CC2)c1	SMARCA2 act 8.3 | SMARCA2 conf inactive | VP16 Luc act 10.5
CCOC(=O)N1Cc2cc3ccccc3nc2C1	SMARCA2 act 8.9 | SMARCA2 conf inactive | VP16 Luc act 10
O=C(CC(Nc1ccccc1Cl)C(=O)O)c1ccccc1 (stereo not drawn)	none
Cc1ccc(-c2nnc(-c3ccccc3)o2)cc1	none
COc1ccc2c(c1)CO[C@H]([C@H](O)COC(C)=O)[C@H]2/C=C/c1ccccc1	none (no result: bovine MsrA act, ABCB6 inh 2, MsrA inh)
Brc1ccc(-c2cn3ccccc3n2)cc1	SMARCA2 act 14.6 | SMARCA2 conf inactive | VP16 Luc act 11.3
OC(c1cccc(Cl)c1)c1ncc(-c2ccc(Oc3ccccc3)cc2)[nH]1 (stereo not drawn)	none
O=C1CNC(=S)N1c1nc2ccccc2s1	SMARCA2 act 28.1 | SMARCA2 conf 10.3 | VP16 Luc act inactive
Cc1csc(C)[n+]1CC(=O)c1ccccc1	none
c1ccc2sc(N3CCCCC3)nc2c1	none
CCC1CCc2sc(C(=O)NNC(=S)NCC3CCCO3)cc2C1 (stereo not drawn)	none
CN1CCN(C(=O)c2cccc(-c3cnc4cnc(-c5ccccc5Oc5ccccc5)cn34)c2)CC1	SMARCA2 act 9.5 | SMARCA2 conf inactive | VP16 Luc act inactive
COC(=O)[C@]12C[C@H](CC(=O)N3CCSCC3)C(=O)N(Cc3cccc4ccccc34)C1=C[C@H](C1CCCC1)O[C@@H]2C	none (no result: bovine MsrA act, ABCB6 inh 2, MsrA inh)
CCc1cc(=O)oc2cc(OCC(=O)NCCCN3CCOCC3)c(Cl)cc12	SMARCA2 act 8.4 | SMARCA2 conf inactive | VP16 Luc act inactive
Cc1ccc(NC(=S)NC(=O)C2CC2)c(C)c1	SMARCA2 act 8.8 | SMARCA2 conf inactive | VP16 Luc act inactive
C#CCN1CC(N(C)CCOC(=O)c2cccs2)CS1(=O)=O (stereo not drawn)	none (no result: bovine MsrA act, ABCB6 inh 2, MsrA inh)
O=c1c(-c2ccc(F)cc2)[n+]([O-])c2ccccc2n1OCc1ccccn1	none
COc1ccc(N2CC(C(=O)N[C@@H](C)C(=O)NC3CCCC3)CC2=O)cc1 (stereo partly drawn)	none
Cc1cc(C(=O)N/N=C/c2ccc3c(c2)OCO3)c(C)o1	none
Clc1ccccc1CSc1cnnc2ccccc12	SMARCA2 act 9.0 | SMARCA2 conf inactive | VP16 Luc act inactive
Cc1cc(C)nc(Sc2nc(Cl)nc(N(c3ccccc3)c3ccccc3)n2)n1	SMARCA2 act 8.3 | SMARCA2 conf 9.2 | VP16 Luc act inactive
COc1cc(OC)cc(-c2nc3ccccc3s2)c1	SMARCA2 act 8.2 | SMARCA2 conf 11.3 | VP16 Luc act inactive
COCCN1CCN(c2c(C)c(C)nc3cc(-c4cccc(OC)c4)nn23)CC1	SMARCA2 act 11.0 | SMARCA2 conf 9.7 | VP16 Luc act inactive
CN1C/C(=C/c2ccccc2)N2C(=O)C[C@@H](c3ccccc3)N=C12	none (no result: bovine MsrA act, ABCB6 inh 2, MsrA inh)
CC(C)[C@H](N)C(=O)N1CCC[C@@H]1C(=O)N1CCC2CCN(S(=O)(=O)c3ccccc3)CC21 (stereo partly drawn)	none (no result: bovine MsrA act, ABCB6 inh 2, MsrA inh)
CC1CCc2c(sc(NC(=O)CSc3nnc(-c4ccccc4)o3)c2C#N)C1 (stereo not drawn)	SMARCA2 act 9.9 | SMARCA2 conf inactive | VP16 Luc act inactive
O=C(NC1CCCCN(Cc2ccc(Cl)cc2)C1=O)c1cccc([N+](=O)[O-])c1 (stereo not drawn)	none (no result: bovine MsrA act, ABCB6 inh 2, MsrA inh)
CCOC(=O)c1c(C)[nH]c(C)c1S(=O)(=O)NCCc1ccc(SC)cc1	SMARCA2 act 11.8 | SMARCA2 conf inactive | VP16 Luc act inactive
CN(C)c1ccc(/C=C(\C#N)C(=O)OCC(=O)N(C)C2CCS(=O)(=O)C2)cc1 (stereo not drawn)	none

High-throughput results as filed in PubChem BioAssay.
